Consider 18 compounds from PubChem BioAssay AID720518 (National Center for Advancing Translational Sciences (NCATS), 2013).

Results filed as inconclusive are left out. Entries that show only a call come without a potency. Activity calls are given as the source filed them. The call rests on the fitted dose curve.

A short description of the experiment: qHTS for Inhibitors of Cell Surface uPA Generation: Wild-type Protective Antigen (WT-PrAg) Counterscreen for Cherry-picked Compounds. As to conditions: cells, WT protective antigen toxicity counterscreen; series mostly up to 115 µM. (In general: qHTS replaces the single test concentration by a dilution series.)
For `Cc1ccc(-n2cccc2C(=O)NS(=O)(=O)c2ccc(C)cc2)cc1`, the Potency result is “inactive”.
Consider `Cc1cc(=O)[nH]c2c(C)cc(S(=O)(=O)Nc3ccc(O)cc3)cc12`, for which the Potency result is “inactive”.
The result for `CCCCn1c(-c2cccnc2)nc2cc3[nH]c(=O)c(C(C)C)nc3cc21` reads “inactive”.
With `O=C(Nc1ccc(NC(=O)c2ccco2)c(Cl)c1)c1ccccc1` the entry was “inactive”; with `CCc1ccccc1N1C(=O)CC(Sc2nccc(C)n2)C1=O` (stereo not drawn), “inactive”; with `Cc1nc2nc(C)c(NS(=O)(=O)c3ccc(Cl)cc3)c(=O)n2[nH]1`, “inactive”.
Turning to `O=C(N/C(=C\c1cccc([N+](=O)[O-])c1)C(=O)N1CCOCC1)c1ccc([N+](=O)[O-])cc1`, the Potency entry was “inactive”.
Regarding `CN(C(=O)c1ccccc1C(=O)OCC(=O)NCc1ccccc1)C1CCCCC1`, the Potency result is “inactive”.
As to `COc1cc(SC)ccc1C(=O)OCc1nc2ccsc2c(=O)[nH]1`, the Potency entry is “inactive”.
Consider `COc1ccc(-c2cc3nc(C)cc(-c4ccc(OC)cc4)n3n2)cc1`, for which the Potency entry was “inactive”.
Turning to `Fc1cccc(Cl)c1CSc1ccc(-c2cccnc2)nn1`, the Potency result was “inactive”.
With `Cc1cccc(Nc2ccc(NCc3ccccc3)nn2)c1` the entry was “inactive”; with `COC(=O)c1ccc(CN2CCCC(CNC(=O)Cc3ccc(OC)cc3)C2)cc1` (stereo not drawn), “inactive”.
As for `Clc1ccc(C2=NN=C3COc4ccccc4N3C2)cc1`, the Potency result is “inactive”.
The result for `Cc1cc(C)c(NC(=O)Cn2nnc(C(=O)NCc3ccc4c(c3)OCO4)c2N)c(C)c1` reads “inactive”; that for `CCc1ccc(NCc2nc(-c3ccccc3)no2)cc1`, “inactive”; that for `COc1ccc(C(C)=O)cc1CSC(=N)N`, “inactive”.
As to `CC1C2=C(CC(C)(C)CC2=O)NC2=C1C(=O)CC(C)(C)C2`, the Potency entry was “inactive”.
